Test [1] in a line: qHTS assay to identify small molecule antagonists of the estrogen related receptor (ERR) signaling pathway from Tox21 library - cell viability counter screen (AID 1224834). Note: nearly all actives have a fitted effect of over 30% in size. Note: potency is the fitted concentration of half-maximal effect. An outline of the steps: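 Fluorescence from CellTiter-Fluor gives the viability read-out, taken 30 min after reagent addition. Before that, ERR cells seeded 6 h earlier were incubated with compounds for 17.5 h at 37 C.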
A general note: qHTS replaces the single test concentration by a dilution series.

Test [2] addresses Luciferin 4-monooxygenase (Photinus pyralis) (UniProt P08659). In words: qHTS assay to identify small molecule inhibitors of firefly luciferase (AID 1224835). For activity change, negative = inhibition: series mostly up to about 120 µM. Note: nearly all actives have a fitted effect of over 25% in size. Note: potency is the fitted concentration of half-maximal effect. An outline of the steps:
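Biochemical qHTS: compounds run as interplate titrations against purified firefly enzyme, with D-luciferin and ATP each at its KM concentration. Light output recorded by CCD imaging.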

Test [3] is described as follows: qHTS assay to identify small molecule agonists of the constitutive androstane receptor (CAR) signaling pathway - cell viability counter screen (AID 1224836). Note: series mostly up to about 92 µM; nearly all actives have a fitted effect of over 45% in size. The essentials: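 Cells were seeded and incubated 4 hrs. Compounds were added across 15 concentrations together with PK11195 at 0.75 uM final. Plates were incubated 23 hrs at 37 C. CellTiter-Fluor was added and fluorescence measured.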

Test [4] can be described thus: qHTS assay to identify small molecule antagonists of the constitutive androstane receptor (CAR) signaling pathway - cell viability counter screen (AID 1224837). For activity change, negative = cytotoxicity: series mostly up to about 92 µM. Note: nearly all actives have a fitted effect of over 45% in size. Note: potency is the fitted concentration of half-maximal effect. An outline of the steps:
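HepG2-CYP2B6-hCAR cells, 2500/well, 4 hr pre-incubation; compound titration, 15 conc.; CITCO 50 nM final; 23 hr, 37 C/5% CO2; CellTiter-Fluor, fluorescence intensity.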

Test [5] in a line: qHTS assay to identify small molecule antagonists of the estrogen related receptor signaling pathway with the pleiotropic PPARgamma coactivator (PGC) from Tox21 10K library - cell viability counter screen (AID 1224840; active = well fitted cell-killing curve with a large enough effect in the repeat runs, not every such curve was filed as active; note: nearly all actives have a fitted effect of over 40% in size; note: potency is the fitted concentration of half-maximal effect). The essentials:
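PGC/ERR cells, 2,000/well; 6 h pre-incubation 37 C/5% CO2; cpd in DMSO via pin tool; 17.5 h 37 C; CellTiter-Fluor, 30 min; fluorescence.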

For test [6], the target named is Thyrotropin receptor (Homo sapiens) (UniProt P16473). The test is described as follows: qHTS assay to identify small molecule agonists of the thyroid stimulating hormone receptor (TSHR) signaling pathway (AID 1224843; calls by dose curve; note: nearly all actives have a fitted effect of over 45% in size). The essentials:
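TSHR-HEK293 cells in agonist mode, 30 min room-temperature step, then cAMP measured by competitive HTRF (cAMP-d2 with anti-cAMP cryptate) after 1 h at room temperature. Tested at 15 concentrations in triplicate.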

Test [7] concerns the target Nuclear receptor subfamily 1 group I member 3 (Homo sapiens) (UniProt Q14994). The test is described as follows: qHTS assay to identify small molecule antagonists of the constitutive androstane receptor (CAR) signaling pathway (AID 1224838).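 Note: HepG2 cells stably expressing hCAR with CYP2B6 luciferase reporter stimulated by CITCO; nearly all actives have a fitted effect of over 40% in size.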 An outline of the steps:
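HepG2-CYP2B6-hCAR cells; 4 h pre-incubation; cpd (15 conc) + CITCO 50 nM final; 24 h, 37 C/5% CO2; ONE-Glo, luminescence.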

For test [8] the target is unchanged. The test is described as follows: qHTS assay to identify small molecule agonists of the constitutive androstane receptor (CAR) signaling pathway (AID 1224839).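 For activation: HepG2 cells stably carrying human CAR and a CYP2B6 luciferase reporter; series mostly up to about 92 µM.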 Note: nearly all actives have a fitted effect of over 15% in size. Note: potency is the fitted concentration of half-maximal effect. The essentials: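 Cells were plated and incubated 4 hrs, then dosed with compounds at 15 concentrations. PK11195 was added to 0.75 uM final. After 24 hrs at 37 C, luciferase luminescence was measured.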

The nature of test [9]: qHTS assay to identify small molecule antagonists of the estrogen related receptor signaling pathway with the pleiotropic PPARgamma coactivator (PGC) from Tox21 10K library (AID 1224841; call rule not given here; note: series mostly up to about 92 µM; actives are mostly falling curves and most rising ones were filed inactive; nearly all actives have a fitted effect of over 50% in size). An outline of the steps: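 PGC/ERR cell line, 2,000 cells/well; 6 h pre-incubation 37 C/5% CO2; compounds (DMSO) pinned in; 18 h, 37 C; One-Glo, 30 min RT; luminescence.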
Test [10] in a line: qHTS assay to identify small molecule agonists of the estrogen related receptor signaling pathway with the pleiotropic PPARgamma coactivator (PGC) from Tox21 10K library (AID 1224842). Note: nearly all actives have a fitted effect of over 15% in size. Note: potency is the fitted concentration of half-maximal effect. An outline of the steps:
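PGC/ERR reporter cell line, 2,000 cells per well, incubated 6 h at 37 C before 23 nL compound in DMSO was added. After 18 h at 37 C, One-Glo luminescence read following 30 min at room temperature.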

Inconclusive results are not listed. Values without a mark were called inactive. Calls of active or inactive are those of the source. Unless noted, calls come from the whole dose curve; as a rule, active = well fitted curve in the direction sought with a large enough effect in the repeat runs; inconclusive = weak or mixed curves; inactive = no such curve, though single readings can be large; an effect the other way counts as inactive or inconclusive.
% is set by controls: 0 for no effect and ±100 for the full control effect.

Thyrotropin receptor (Homo sapiens), sequence (P16473 whole entry, looked up): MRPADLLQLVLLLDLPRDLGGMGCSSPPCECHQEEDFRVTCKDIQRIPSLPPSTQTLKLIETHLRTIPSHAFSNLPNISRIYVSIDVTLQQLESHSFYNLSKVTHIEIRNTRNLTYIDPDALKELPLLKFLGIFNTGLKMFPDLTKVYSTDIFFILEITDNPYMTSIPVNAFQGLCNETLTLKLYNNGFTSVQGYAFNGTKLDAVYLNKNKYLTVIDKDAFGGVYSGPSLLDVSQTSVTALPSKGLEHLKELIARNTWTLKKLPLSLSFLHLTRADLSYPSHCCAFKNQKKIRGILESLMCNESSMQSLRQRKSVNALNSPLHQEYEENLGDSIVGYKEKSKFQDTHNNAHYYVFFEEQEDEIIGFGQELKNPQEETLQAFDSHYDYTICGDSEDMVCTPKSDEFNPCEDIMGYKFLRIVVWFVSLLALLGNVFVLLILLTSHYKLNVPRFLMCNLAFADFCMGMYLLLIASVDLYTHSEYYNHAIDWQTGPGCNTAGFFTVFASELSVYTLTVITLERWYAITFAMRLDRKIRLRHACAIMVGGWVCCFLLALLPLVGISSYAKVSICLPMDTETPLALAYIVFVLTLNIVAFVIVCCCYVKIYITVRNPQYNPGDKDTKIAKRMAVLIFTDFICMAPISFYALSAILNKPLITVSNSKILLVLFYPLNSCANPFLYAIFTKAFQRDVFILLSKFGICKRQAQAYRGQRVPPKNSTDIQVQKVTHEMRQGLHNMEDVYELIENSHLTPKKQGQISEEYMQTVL
Nuclear receptor subfamily 1 group I member 3 (Homo sapiens), sequence (Q14994 whole entry, looked up): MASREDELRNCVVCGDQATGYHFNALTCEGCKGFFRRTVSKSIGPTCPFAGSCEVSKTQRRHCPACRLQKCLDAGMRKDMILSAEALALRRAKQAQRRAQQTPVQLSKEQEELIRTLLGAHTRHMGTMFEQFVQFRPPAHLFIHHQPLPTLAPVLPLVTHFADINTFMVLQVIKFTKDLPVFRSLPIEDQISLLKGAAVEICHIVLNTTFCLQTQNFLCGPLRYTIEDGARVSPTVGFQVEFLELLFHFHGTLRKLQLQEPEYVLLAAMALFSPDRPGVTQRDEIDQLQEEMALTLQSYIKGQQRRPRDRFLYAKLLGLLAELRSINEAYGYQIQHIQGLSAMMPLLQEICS
Luciferin 4-monooxygenase (Photinus pyralis), sequence (P08659 whole entry, looked up): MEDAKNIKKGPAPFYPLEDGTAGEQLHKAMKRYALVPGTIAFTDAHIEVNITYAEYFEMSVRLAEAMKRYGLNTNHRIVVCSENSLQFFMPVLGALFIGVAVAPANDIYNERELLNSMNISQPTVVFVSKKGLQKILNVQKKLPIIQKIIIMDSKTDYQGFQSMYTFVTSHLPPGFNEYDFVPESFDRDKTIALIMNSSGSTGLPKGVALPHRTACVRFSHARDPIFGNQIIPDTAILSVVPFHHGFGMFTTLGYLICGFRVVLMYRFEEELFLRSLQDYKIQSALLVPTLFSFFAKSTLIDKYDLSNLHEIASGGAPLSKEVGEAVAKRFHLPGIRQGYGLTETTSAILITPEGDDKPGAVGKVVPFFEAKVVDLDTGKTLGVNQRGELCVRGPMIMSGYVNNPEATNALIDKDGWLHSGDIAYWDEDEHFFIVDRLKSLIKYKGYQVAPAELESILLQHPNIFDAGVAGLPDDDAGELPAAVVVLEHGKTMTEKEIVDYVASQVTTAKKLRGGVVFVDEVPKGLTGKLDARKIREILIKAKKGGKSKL

For the compound `O=C(O)c1ccccc1Cl`, the Potency entry in [1], in [2], in test [3], in test [4], in test [5] and in test [6] was “inactive” each time.
As to `CC(=O)NO`, the Potency result in test [1], in [2], in test [4], in [7], in test [8] and in test [5] was “inactive” throughout. Further, the Potency result in test [6] was “inactive”.
Turning to `CC(C)Nc1ccc(NC(C)C)c2c1C(=O)c1ccccc1C2=O`, the results for the Potency in test [1] and in test [2] were 20.1 µM (active) and 33 µM (active), respectively. In addition, the Potency result in [4], in [7] and in test [8] was “inactive” in each case.
In the case of `C/C=C/C(=O)CC`, the viability change, negative = cytotoxic is 3.2% [at 19 µM] in [1] and 7.3% [at 19 µM] in test [5]. Moreover, in test [2], the activity change, negative = inhibition was 3.1% [at 23.6 µM]. Also, the activity change, negative = cytotoxicity in [4] was 0.0894% [at 19 µM]. The activity, negative = inhibition in test [7] is -5.29% [at 19 µM]. For the same compound, the Potency entry in [8] is “inactive”. Besides, in test [6], the activation was -10.5% [at 19 µM].
`C/C(=C(\CCOP(=O)(O)O)SC(=O)c1ccccc1)N(C=O)Cc1cnc(C)nc1N`: the values for the viability change, negative = cytotoxic in test [1] and in test [5] were 0.62% [at 8.39 µM] and -2.4% [at 8.39 µM], respectively. Also, the activity change, negative = inhibition in test [2] is 0.277% [at 10.5 µM]. For the same compound, in test [4], the activity change, negative = cytotoxicity is 5.24% [at 8.39 µM]. For the same compound, the activity, negative = inhibition in [7] is -18% [at 8.39 µM]. Moreover, the activation in [6] is -3.96% [at 8.39 µM].
With `O=C(O)c1ccco1`, the Potency result in [1], in test [2], in [3], in [4], in test [5] and in [6] was “inactive” throughout.
Consider `COCC(C)OC(C)=O` (stereo not given), for which the Potency entry in test [1], in [2], in [4], in [7], in test [8] and in [5] was “inactive” each time.
In the case of `CCCCCCCN`, the Potency entry in test [1], in test [2], in test [4], in test [7], in test [8] and in [5] was “inactive” in each case. For the same compound, the Potency result in test [6] is “inactive”.
As to `COc1cccc(N(C)C(=S)Oc2ccc3c(c2)CCCC3)n1`, the Potency result in [1], in [2], in [4], in [7], in [8] and in [5] was “inactive” throughout.
For the compound `CO[C@@H]1[C@H](OC(=O)/C=C/C=C/C=C/C=C/C(=O)O)CC[C@]2(CO2)[C@H]1[C@@]1(C)O[C@@H]1CC=C(C)C`, the Potency entry in [1], in test [2], in test [4], in test [8], in [5] and in [6] was “inactive” in each case.
In the case of `C#C[C@]1(O)CC[C@H]2[C@@H]3CCc4cc(OC5CCCC5)ccc4[C@H]3CC[C@@]21C`, the Potency entry in [1], in [2], in [3] and in [5] was “inactive” in each case.
On to `CCCCCCCCCCCCN1CCCCCC1=O`, for which the Potency entry in test [1], in test [2], in test [4], in test [7], in test [5] and in test [9] was “inactive” in each case. Also, in test [10], the Potency result is “inactive”. In [8], the Potency is 61.1 µM (active).
In the case of `Clc1ccc2c(c1)CCc1cccnc1C2=C1CCNCC1`, the Potency entry in test [1], in test [2], in test [4] and in [8] was “inactive” throughout.
As to `C=CC(=O)OCCOCCOC(=O)C=C`, the Potency in test [1] was 38.7 µM (active); in [4], 61.4 µM (active); in [5] it was 30.8 µM (active); in [10], 9.73 µM (active). The Potency result in test [2] and in test [8] was “inactive” in each case.
`CNC(=O)CN(CCN(CCN(CC(=O)[O-])CC(=O)NC)CC(=O)[O-])CC(=O)[O-].O.[Gd+3]`: the Potency entry in test [1], in test [2], in test [4], in test [7], in test [8] and in [5] was “inactive” throughout.

(Values after PubChem BioAssay (Tox21).)
